The results in this text go back to PubChem BioAssay.

Calls of active or inactive are those of the source.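 Rule for the calls, unless noted: active = inhibition above 20% together with a positive visual image hit; inconclusive = visual image hit but inhibition not above 20%; inactive = no visual image hit.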

Test [1] is described as follows: inhibitors of TNFa-induced NFkB p65 translocation, primary screen, imaging, HUVEC, MLSMR starter and 10KST1 sets (AID 438).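 For inhibition: signal is the nuclear over cytoplasmic p65 intensity ratio per well.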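 Note: compound added about 3h40 before a 20 min TNFalpha stimulation.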 The note with it: HUVEC TNFa-induced p65 nuclear translocation; cell count: measured here: nuclei count (cytotoxicity indicator), at 2.08 µM; inhibition: at 2 µM, stronger effect = higher value, 0% TNFa-plus-vehicle, 100% no-TNFa wells.
A short description of test [2]: inhibitors of mutant huntingtin aggregation, primary screen, imaging, exon1htt(103Q)mCFP cells, high-content imaging (AID 483;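 active = visual image review flags a hit and inhibition of aggregation exceeds 20%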;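 note: compound exposure lasted 3 days before fixation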;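 for nuclei count: percent of the per-plate median nuclei count of sample wells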). The note with it: exon1htt(103Q)mCFP cell line, aggregate imaging, at 2 µM; inhibition of aggregation: stronger effect = higher value; nuclei count: measured here: cell count, toxicity.
A short description of test [3]: inhibitors of E-selectin induction by TNFa, primary screen, imaging, HUVEC, immunofluorescence, MLSMR starter and 10KST1 sets (AID 487;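 active = visually confirmed hit in the image check and inhibition above 20%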;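 for inhibition: signal is fraction of cell area covered by stained E-selectin grains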;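 for nuclei count: 100% = median nuclei count of all wells on the same plate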). The note with it: HUVEC TNFalpha-induced E-selectin immunofluorescence imaging, at 2 µM; inhibition: stronger effect = higher value; nuclei count: measured here: cell number, toxicity.
Test [4] deals with Voltage-gated potassium channel subunit beta-2 (Rattus norvegicus) (UniProt P62483). Description: KvBeta enzyme negative modulators, primary screen, biochemical, NADPH fluorescence (AID 622;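 active = fluorescence slope higher than the sample average by over 3 SD, cut at about -0.22 in these data, passing the limit was not always enough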;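 note: slope of raw intensity against log time taken from 70 to 1610 s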). Particulars: recombinant KvBeta, 4-cyanobenzaldehyde reduction, at 10 µM, stronger effect = higher value.
Sequence of Voltage-gated potassium channel subunit beta-2 (Rattus norvegicus) (P62483 whole entry, looked up): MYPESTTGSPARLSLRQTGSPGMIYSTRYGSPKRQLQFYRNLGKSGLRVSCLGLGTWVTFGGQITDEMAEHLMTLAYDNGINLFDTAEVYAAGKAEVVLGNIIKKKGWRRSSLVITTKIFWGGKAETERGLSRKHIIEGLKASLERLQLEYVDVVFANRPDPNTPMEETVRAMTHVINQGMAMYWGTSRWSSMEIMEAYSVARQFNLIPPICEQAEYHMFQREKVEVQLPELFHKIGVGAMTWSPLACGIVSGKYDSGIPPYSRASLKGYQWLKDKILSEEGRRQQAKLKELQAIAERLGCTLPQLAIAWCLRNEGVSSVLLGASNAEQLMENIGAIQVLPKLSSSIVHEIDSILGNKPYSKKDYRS
Test [5] shares this target. In words: KvBeta positive modulators, primary screen, biochemical, NADPH fluorescence (AID 623;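 active = NADPH fluorescence slope more negative than the mean of all samples by about 3 SD, 99.7% confidence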;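 note: fluorescence intensity change per second fitted from 20 to 320 s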). The note with it: Recombinant KvBeta, NADPH fluorescence decrease slope, 10 min; at 10 µM; stronger effect = lower value.
Test [6] addresses Alpha-2C adrenergic receptor (Homo sapiens) (UniProt P18825). In words: modulators of alpha2C/GIRK thallium flux, primary screen, cell-based, HEK293 alpha2C/GIRK1/2 (AID 624;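 active = fluorescence slope after compound addition differing from the mean of all screened samples at 99.7% confidence, in either direction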;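 note: slope of fluorescence ratio to pre-addition baseline per second over 15 to 24 s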). Particulars: thallium flux BTC fluorescence, at 10 µM, actives lie on both sides.
A short description of test [7]: inhibitors of Sendai virus-induced IRF3 signaling, primary screen, TLR/RLR signaling modifier project, cell-based, Sendai virus stimulus, luciferase, 10K MLSCN set (AID 602276;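 active = inhibition at or above 50% at 10 µM; inactive = inhibition below 50%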;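 note: firefly luciferase from ISG56 promoter only with Renilla not read in this screen; 0% = Sendai virus plus DMSO and 100% = medium plus DMSO without virus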). Particulars: HEK293 RL24 IRF3 luciferase reporter, at 10 µM, stronger effect = higher value. (In a reporter assay the amount or activity of a reporter protein is the signal.)
Test [8] is described as follows: inhibitors of poly I:C-induced TLR3 signaling, primary screen, cell-based, poly I:C stimulus, luciferase, 10K MLSCN set (AID 602277;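 active = inhibition of the reporter signal at or above 50%; inactive = inhibition below 50%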). The note with it: HEK293-TLR3 RL24 IRF3 luciferase reporter, at 10 µM, stronger effect = higher value.

Sequence of Alpha-2C adrenergic receptor (Homo sapiens) (P18825 whole entry, looked up): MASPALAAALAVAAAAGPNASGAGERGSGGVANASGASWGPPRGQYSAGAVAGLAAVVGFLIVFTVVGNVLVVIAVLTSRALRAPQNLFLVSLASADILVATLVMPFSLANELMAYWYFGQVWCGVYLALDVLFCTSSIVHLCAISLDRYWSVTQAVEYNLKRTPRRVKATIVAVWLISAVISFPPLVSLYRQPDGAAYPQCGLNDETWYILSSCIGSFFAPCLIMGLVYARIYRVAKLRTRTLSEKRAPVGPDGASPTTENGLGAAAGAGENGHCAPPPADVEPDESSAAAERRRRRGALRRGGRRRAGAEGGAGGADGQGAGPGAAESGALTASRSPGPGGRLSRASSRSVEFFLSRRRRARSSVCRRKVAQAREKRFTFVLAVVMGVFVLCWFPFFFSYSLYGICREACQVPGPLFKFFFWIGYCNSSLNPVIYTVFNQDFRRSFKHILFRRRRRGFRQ

As a reminder, the inhibition is the relative decrease from the control value, in per cent. For the compound `CCOC(=O)c1cc(-c2ccc(N)cc2)sc1N`, in test [1], the cell count was 588. For the same compound, the inhibition in test [1] was 14.8% (inactive); in test [3], 26.4% (inactive); in test [7], -50.5% (inactive); in test [8] it was -117% (inactive). Also, the inhibition of aggregation in test [2] is 24% (inactive). The nuclei count was determined as 90.5% in test [2] and 100% in test [3]. Moreover, in test [4], the fluorescence slope was -0.433 (inactive). Besides, in test [5], the NADPH fluorescence slope is -7.7e-05 (inactive). In test [6], the slope was 0.00189 (inactive).
As to `CCOC(=O)N1CCN(C(=O)CSc2cc(C)nc3c(-c4ccccc4OC)c(C)nn23)CC1`, the cell count in test [1] was 543. Besides, the inhibition in test [1] was -9.8% (inactive); in test [3], 14.7% (inactive); in test [7], -11.1% (inactive); in test [8], -5.36% (inactive). Besides, in test [2], the inhibition of aggregation was -34.4% (inactive). Further, the nuclei count in test [2] amounted to 122%; in test [3], 110%. In addition, in test [4], the fluorescence slope is -0.54 (inactive). Moreover, the NADPH fluorescence slope in test [5] is 1.2e-05 (inactive). In addition, the slope in test [6] was 0.00377 (inactive).
`O=c1[nH]cnc2c1C1(CCCC1)Cc1ccccc1-2`: the cell count in test [1] was 381. Besides, the inhibition is -10.6% (inactive) in test [1], -22.8% (inactive) in test [3], 9.37% (inactive) in test [7] and 35.4% (inactive) in test [8]. The inhibition of aggregation in test [2] was 19.5% (inactive). Further, the nuclei count came to 87% in test [2] and 110% in test [3]. Besides, the fluorescence slope in test [4] is -0.274 (inactive). For the same compound, the NADPH fluorescence slope in test [5] is -1.9e-05 (inactive). Besides, the slope in test [6] was 0.00586 (inactive).
As to `CCOc1cccc(/C(O)=C2/C(=O)C(=O)N(CCN3CCOCC3)C2c2cccnc2)c1` (centres undefined), the cell count in test [1] came to 733. Besides, the inhibition in test [1] is -1.1% (inactive); in test [3] it was -18.1% (inactive); in test [7] it was 14.8% (inactive); in test [8], 28.3% (inactive). The inhibition of aggregation in test [2] was -4.6% (inactive). Further, the nuclei count came out at 104% in test [2] and 97.6% in test [3]. Moreover, the fluorescence slope in test [4] is -0.421 (inactive). Also, the NADPH fluorescence slope in test [5] is -5e-05 (inactive). For the same compound, the slope in test [6] is 0.00281 (inactive).
Consider `CC(C)Cn1c(N)c(C(=O)COC(=O)c2ccc3c(c2)OCCO3)c(=O)n(C)c1=O`, for which the cell count in test [1] stood at 365. The inhibition in test [1] was -4.4% (inactive); in test [3], -5.7% (inactive); in test [7], -14.6% (inactive); in test [8] it was -49.5% (inactive). The inhibition of aggregation in test [2] was -5.7% (inactive). The nuclei count in test [2] came to 75.7%; in test [3], 106%. The fluorescence slope in test [4] was -0.575 (inactive). The NADPH fluorescence slope in test [5] is -6.3e-05 (inactive). The slope in test [6] is 0.0066 (inactive).
In the case of `CCc1nnc(NC(=O)CSc2nnc(-c3cc4ccccc4cc3O)n2CC)s1`, in test [1], the cell count worked out at 674. For the same compound, the inhibition in test [1] was -7.8% (inactive); in test [3], -52.3% (inactive); in test [7], 7.37% (inactive); in test [8], 11.2% (inactive). In addition, the inhibition of aggregation in test [2] is 1.7% (inactive). The figures for the nuclei count in test [2] and in test [3] were 109% and 125%, respectively. Moreover, the fluorescence slope in test [4] is -0.511 (inactive). Besides, in test [5], the NADPH fluorescence slope is 2.5e-06 (inactive). Moreover, the slope in test [6] is 0.00587 (inactive).
Turning to `NC(=O)COC(=O)c1ccc(S(=O)(=O)N2CCCCCC2)cc1`, the cell count in test [1] worked out at 449. For the same compound, the inhibition in test [1] was -7.8% (inactive); in test [3] it was -17.6% (inactive); in test [7], 11% (inactive); in test [8] it was 14% (inactive). Moreover, the inhibition of aggregation in test [2] was 6.3% (inactive). Further, the nuclei count was found to be 104% in test [2] and 116% in test [3]. In test [4], the fluorescence slope was -0.348 (inactive). The NADPH fluorescence slope in test [5] was -6.2e-05 (inactive). For the same compound, the slope in test [6] was 0.00701 (inactive).
On to `O=C(c1ccco1)N1CCN(C(=O)C2CC(c3ccc(F)cc3)=NO2)CC1` (centres undefined), for which the cell count in test [1] turned out to be 448. In addition, the inhibition was -12.3% (inactive) in test [1], -12.7% (inactive) in test [3], 7.52% (inactive) in test [7] and 13.1% (inactive) in test [8]. For the same compound, the inhibition of aggregation in test [2] is -13.2% (inactive). Also, the nuclei count in test [2] amounted to 106%; in test [3] it was 112%. In addition, the fluorescence slope in test [4] was -0.622 (inactive). Moreover, the NADPH fluorescence slope in test [5] is 2.2e-07 (inactive). For the same compound, in test [6], the slope was 0.00657 (inactive).
Turning to `c1ccc(OCCCn2nnc(-c3cccnc3)n2)cc1`, the cell count in test [1] turned out to be 340. Further, the inhibition is 0.3% (inactive) in test [1], -79.2% (inactive) in test [3], 2.51% (inactive) in test [7] and -2.63% (inactive) in test [8]. Further, the inhibition of aggregation in test [2] is 12.8% (inactive). Besides, the nuclei count turned out to be 95.2% in test [2] and 121% in test [3]. Moreover, the fluorescence slope in test [4] was -0.343 (inactive). The NADPH fluorescence slope in test [5] was 4.3e-06 (inactive). In test [6], the slope is 0.0037 (inactive).
Turning to `CC(C)N(C(=O)CSc1nnc(-c2cc3ccccc3cc2O)n1Cc1ccco1)C(C)C`, the cell count in test [1] came to 836. In addition, the inhibition in test [1] was 6.2% (inactive); in test [3], 4.9% (inactive); in test [7], -4.55% (inactive); in test [8], 7.55% (inactive). The inhibition of aggregation in test [2] was -6.1% (inactive). For the same compound, the values for the nuclei count in test [2] and in test [3] were 107% and 102%, respectively. The fluorescence slope in test [4] is -0.47 (inactive). Besides, the NADPH fluorescence slope in test [5] is -2.4e-05 (inactive). Also, the slope in test [6] is 0.00627 (inactive).
As to `CCOC(=O)C1=C(C)Nc2nc(SCC(=O)OC)nn2C1c1cc(F)cc(F)c1` (centres undefined), the cell count in test [1] is 432. Also, the inhibition was -15.7% (inactive) in test [1], 1% (inactive) in test [3], 2.11% (inactive) in test [7] and 8.56% (inactive) in test [8]. For the same compound, the inhibition of aggregation in test [2] is -6.3% (inactive). Further, the nuclei count in test [2] came out at 96.1%; in test [3], 96%. In addition, the fluorescence slope in test [4] is -0.592 (inactive). Further, the NADPH fluorescence slope in test [5] was -3.9e-05 (inactive). For the same compound, in test [6], the slope is 0.00688 (inactive).
`Cc1cc(C)c(S(=O)(=O)Nc2cccnc2)c(C)c1`: the cell count in test [1] came out at 610. In addition, the inhibition in test [1] is -4.7% (inactive); in test [3], -20.4% (inactive); in test [7] it was 17.2% (inactive); in test [8], 15.7% (inactive). Further, the inhibition of aggregation in test [2] was -11.3% (inactive). For the same compound, the nuclei count stood at 119% in test [2] and 113% in test [3]. Further, in test [4], the fluorescence slope is -0.614 (inactive). For the same compound, the NADPH fluorescence slope in test [5] is -5.3e-05 (inactive). The slope in test [6] is 0.00327 (inactive).
For `CCN1CCN(CCCNC(=O)C2c3ccccc3C(=O)N(C)C2c2ccc(OC)cc2)CC1` (centres undefined), in test [1], the cell count is 567. Further, the inhibition is 15.4% (inactive) in test [1], 31.9% (inactive) in test [3], 2.59% (inactive) in test [7] and 14% (inactive) in test [8]. Also, the inhibition of aggregation in test [2] is -1.2% (inactive). The nuclei count in test [2] turned out to be 82.8%; in test [3], 93.8%. The fluorescence slope in test [4] is -0.504 (inactive). The NADPH fluorescence slope in test [5] was -1.6e-06 (inactive). Further, the slope in test [6] was 0.00453 (inactive).
For the compound `O=C(CSc1nnc(CNC(=O)c2c(F)cccc2Cl)o1)c1ccccc1`, the cell count in test [1] came to 672. Also, the inhibition was -19.6% (inactive) in test [1], -111% (inactive) in test [3], 3.28% (inactive) in test [7] and 18.3% (inactive) in test [8]. Further, the inhibition of aggregation in test [2] is 40.1% (active). The figures for the nuclei count in test [2] and in test [3] were 100% and 123%, respectively. The fluorescence slope in test [4] is -0.406 (inactive). Moreover, the NADPH fluorescence slope in test [5] is -5.2e-05 (inactive). The slope in test [6] was 0.00534 (inactive).
